Screening data: PubChem BioAssay, National Center for Advancing Translational Sciences (NCATS)
TRHR enhancer: allosteric enhancers of human TRH receptor; TRHR cells, fluo-8 calcium fluorescence, EC20 TRH enhancement; enhancement, % at 2 µM; 360,000 compounds, 0.66% hits; P34981; in the data active = enhancement above about 30%; note: 0% is about no effect
Target sequence (P34981 whole entry, looked up): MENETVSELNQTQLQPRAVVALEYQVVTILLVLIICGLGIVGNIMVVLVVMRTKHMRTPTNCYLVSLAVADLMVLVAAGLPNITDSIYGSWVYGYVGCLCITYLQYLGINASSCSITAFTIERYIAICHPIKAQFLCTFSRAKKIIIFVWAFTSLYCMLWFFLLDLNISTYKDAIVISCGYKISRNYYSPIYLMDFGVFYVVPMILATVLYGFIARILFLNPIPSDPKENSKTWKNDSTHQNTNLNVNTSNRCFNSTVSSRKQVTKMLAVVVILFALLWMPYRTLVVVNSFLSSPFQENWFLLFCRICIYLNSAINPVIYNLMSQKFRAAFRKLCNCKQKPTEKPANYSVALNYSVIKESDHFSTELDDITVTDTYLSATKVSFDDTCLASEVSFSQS
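Enhancer read-out: after compound pinning and an initial kinetic agonist-mode read, an EC20 of TRH (10 nM final) was injected and fluo-8 calcium signal (Ex 480/Em 530) followed at 1 s/cycle for 100 cycles in TRHR-expressing cells.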
D1 antagonist: human D1 dopamine receptor antagonism. activity change, negative = inhibition, % at 10 µM. 360,000 compounds, 3.2% hits. AID 504652. HEK293 TREx D1 cells, calcium flux, dopamine EC80; stronger effect = lower value. P21728; in the data active = activity change below about -30%; note: % is set by controls: 0 for no effect and ±100 for the full control effect
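Kinetic fluorescence of a calcium dye serves as the read-out. D1-expressing Hek293 Trex cells, induced overnight at 30 C, are exposed to compound for 180 s before an EC80 dopamine addition, then read 180 s further.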
GRP78 ERSR act: ER stress response induction in glioma. U87-MG GRP78 promoter luciferase reporter, 16 h. Potency, µM, for the others: at the top dose activation, most hits filed as activators. 420,000 compounds, 0.02% hits. AID 602332; active = well fitted activation curve with a large enough effect; note: potency is the fitted concentration of half-maximal effect; series mostly up to about 76 µM; % of control where 0% means no effect; nearly all actives have a fitted effect of over 35% in size
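Stably transfected U87-MG human glioma cells carrying a GRP78-based luminescent sensor were seeded at 1000 cells/well, pin-dosed with compounds and incubated 16 h. Luciferase reagent was then added, and end-point luminescence was read after 10 min at room temperature.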
D1 ag: activates the human D1 dopamine receptor. P21728. HEK293 T-REx D1 cells, calcium flux, agonist mode. activation, % at 2 µM. 360,000 compounds, 1% hits. AID 504660; note: 0% is about no effect
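Tetracycline-induced HEK293 TREx D1 cells, force-coupled to calcium signalling, were dye-loaded with a no-wash calcium kit. Compound was pin-added after a 10 s baseline. Fluorescence was read kinetically at 1 cycle/s for 180 s, with calcium rises flagged as agonism.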
TRHR agonist: agonists of human TRH receptor; P34981; TRHR cells, calcium flux fluo-8, FDSS agonist mode; activation, % at 2 µM; 360,000 compounds, 0.18% hits; AID 493084; note: 0% is about no effect
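In this calcium-flux screen, cells bearing human TRHR are dye-loaded with fluo-8, baselined for 10 cycles, then exposed to library compounds; positive kinetic calcium responses during the agonist phase mark hits, with TRH as control.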
D1 PAM: potentiators of human D1 dopamine receptor. P21728. HEK293 TREx D1 cells, calcium flux, dopamine EC20 potentiation. potentiation, % at 10 µM. 360,000 compounds, 0.036% hits; in the data active = potentiation above about 30%; note: 0% is about no effect
Starred values were filed as active, the others as inactive; . = no result shown; ! = not active in a repeat. Shown are actives, neighbours in structure and some others; about 4% of the full set was active somewhere. Cut-off read from the data, not from the text of the source, unless noted: active = activation above about 30%; inactive = the rest.

SMILES | TRHR enhancer | D1 antagonist | GRP78 ERSR act | D1 ag | TRHR agonist | D1 PAM
O=C(c1ccc(Cl)cc1)c1oc2ccccc2c1CS(=O)c1ccccc1 (stereo not given) | -18.2 | 0.3 | -3.6% | 6.0 | 0.3 | -2.5
CC1CCN(CC(=O)Nc2ccc(S(=O)(=O)NC3CC3)cc2)CC1 | -0.6 | 13.3 | -1.4% | 4.9 | -0.2 | 1.1
COc1ccc2nc(N3CCCCC3)c(C#N)cc2c1 | 16.0 | 4.4 | 4.7% | 8.3 | -0.2 | 3.1
COc1ccc(CCNC(=O)C2CCN(S(=O)(=O)c3ccc(C)cc3)CC2)cc1 | -13.4 | -34.7* | 1.9% | 8.4 | -0.7 | -12.4
CCCC(=O)N1CCC1(C)C(=O)NS(=O)(=O)c1cc(C)ccc1F (stereo not given) | . | . | -3.5% | . | . | .
CCOC(=O)COc1ccc(S(=O)(=O)c2ccc(OCC(=O)OCC)cc2)cc1 | 5.5 | -3.4 | -0.2% | 22.1 | -0.4 | -4.1
Cn1c(=O)cc(OCC(=O)NCCCN2CCN(c3ccccc3F)CC2)c2ccccc21 | 4.1 | -13.0 | -3.7% | -0.1 | -0.3 | -7.9
CSc1ncccc1C(=O)NCC(c1cccs1)N1CCOCC1 (stereo not given) | 2.1 | -80.1* | -2.9% | 3.0 | -0.1 | -2.8
Cc1ccnc(NC(=O)C2CCN(S(=O)(=O)c3ccc(Cl)c(C(F)(F)F)c3)CC2)c1 | -11.6 | -0.2 | -1.6% | 1.3 | 0.3 | -3.5
COc1cc(OC)c(C2C=C(c3ccc(C)cc3)Nc3c(C(=O)Nc4ccccc4)cnn32)cc1OC (stereo not given) | -4.5 | -45.2* | -0.4% | 2.7 | -0.3 | -5.8
N#Cc1nc(-c2ccc(OCc3ccccc3Cl)cc2)oc1N1CCCCCC1 | . | . | -3.1% | . | . | .
CCCC[C@H]1CCCO[C@@](C(=O)NCCN2CCOCC2)(C(F)(F)F)C1 | . | . | -3.6% | . | . | .
CCC(CC)C(=O)Nc1ccc(Sc2ccc([N+](=O)[O-])cc2)cc1 | 4.3 | -34.7* | -2.5% | 31.5* | 0.0 | -7.9
CCc1ccc(NC(=O)C2C3CCC(O3)C2C(=O)O)cc1 (stereo not given) | -3.0 | 7.6 | 2.7% | 5.9 | 0.0 | 0.6
Cc1ccccc1C(=O)Nc1ccc2c(c1)CCCN2C(=O)c1cccs1 | -5.7 | -37.4*! | 2.8% | 5.3 | -0.6 | -5.8
CC(C(=O)N1CCOCC1)(c1ccccc1)c1ccccc1 | -19.4 | -34.3* | -3.6% | 0.4 | -0.4 | -9.1
Cc1cc(=O)n2nc(N3CCCC(C(=O)NCCCN4CCc5ccccc5C4)C3)sc2n1 (stereo not given) | 3.8 | -32.1* | 0.8% | 5.1 | -0.4 | -3.1
CC(C)NS(=O)(=O)c1ccc(N2C(=O)c3ccccc3C2=O)cc1 | -7.0 | -32.9* | 1.3% | 12.0 | 1.1 | -1.4
O=C(CCC(=O)N1CCOc2ccccc21)NCCCN1CCN(Cc2ccccc2)CC1 | 6.4 | -38.5* | -0.7% | 3.5 | -0.5 | -15.3
COc1ccc(Nc2cc(C(=O)NCCCN3CCOCC3)c3ccccc3n2)cc1 | 0.9 | -9.6 | 6.6% | 1.6 | 1.1 | -3.8
COc1cc(=O)n2c(c1C(=O)NCc1ccco1)CCN(Cc1ccc3ccccc3c1)CC2 | . | . | -5.5% | . | . | .
CN(C)c1ccc(-c2c(C3C4C=CCCC4(C)C(=O)N3Cc3ccccc3)ccc3ccccc23)cc1 (stereo not given) | . | . | -4.0% | . | . | .
Cc1cc(=O)[nH]c2nnc(SCC(=O)N3CC(C)OC(C)C3)n12 (stereo not given) | -1.5 | 32.8 | -5.1% | 2.6 | -0.1 | -4.0
COc1ccc([C@H]2CC(=O)C=C(c3cccc(OC(F)(F)F)c3)C2)cc1 | 2.7 | -30.1* | -3.3% | 7.1 | 0.6 | 8.9
CC(C)(C)c1ccc(Cn2c(=N)n(CC(O)c3ccco3)c3ccccc32)cc1 (stereo not given) | 9.6 | -10.1 | -14.7% | 71.8* | 3.3 | 9.6
SMILES | TRHR enhancer | D1 antagonist | GRP78 ERSR act | D1 ag | TRHR agonist | D1 PAM
CS(=O)(=O)NN1C(=O)c2ccccc2NC1c1ccccc1O (stereo not given) | -5.5 | -13.2 | 2.0% | 0.3 | 0.1 | -4.5
O=C(O)c1cn(-c2ccc(F)cc2)c2cc(Cl)c(F)cc2c1=O | -0.1 | -3.7 | -2.2% | 1.7 | 0.5 | 4.1
CCCc1cc(C(=O)OC)c(NC(=O)CCCC(=O)O)s1 | 35.9* | -0.8 | -4.0% | 2.0 | 0.1 | 3.3
CC1CCc2nc3ncn(Cc4ccccc4C#N)c(=O)c3cc2C1 (stereo not given) | 1.8 | -5.5 | -4.1% | 1.7 | 0.2 | 3.8
CCCCCCCCCCCC(=O)NC(Cc1ccc(OC)c([N+](=O)[O-])c1)C(=O)O (stereo not given) | -2.3 | -48.2* | -3.7% | 137.1* | 0.9 | -10.4
CCN1CCN(c2nc3ccccn3c(=O)c2/C=C(\C#N)S(=O)(=O)c2ccccc2)CC1 | 0.6 | -65.7* | -4.3% | 2.4 | 2.3 | -4.7
